LmPK inh = blocks Leishmania mexicana pyruvate kinase activity; Q27686; purified LmPK, Kinase-Glo ATP luminescence, 1 h; Potency, µM (doses to about 57.5 µM), for inactives: at the highest dose activity change, negative = inhibition, usual class: inhibitors; 290,000 tested, 0.37% active; AID 1721; further: potency means the concentration at half of the fitted maximal effect; on the % scale 0 is the no-effect control and ±100 the full control effect
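Purified LmPK (0.1 nM) with 0.5 mM PEP and 0.1 mM ADP in imidazole buffer pH 7.2 with MgCl2/KCl, 1 h at room temperature. ATP formed was read by luciferase luminescence and normalized to no-enzyme and uninhibited controls.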
Tb PYK inh = inhibitors of Trypanosoma brucei pyruvate kinase; Q57TT1; TbPYK enzyme, Kinase-Glo Plus ATP luminescence, 45 min; AID 624173; 410,000 tested, 0.12% active; Potency, µM (doses to about 76.8 µM), for the others: at the highest dose activity, negative = inhibition, usual class: inhibitors; further: potency means the concentration at half of the fitted maximal effect; on the % scale 0 is the no-effect control and ±100 the full control effect; nearly all actives have a fitted effect of over 50% in size
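Quantitative HTS: titrated library compounds versus trypanosomal pyruvate kinase in TEA buffer (pH 7.2) containing KCl, MgCl2, BSA and Tween-20. Reactions were initiated with ADP, 130 uM final. Kinase-Glo Plus luminescence was read after 45 min at RT.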
RE007 growth inh = less growth of the S. pombe RE007 Vpr strain. S. pombe RE007 Vpr strain, BacTiter-Glo ATP luminescence, 24 h. Potency, µM (series often up to 92.2 µM), for the others: at the highest dose activity change, negative = less growth, usual class: inhibitors. 360,000 tested, 0.21% active. AID 651644; active means well fitted falling curve with a large enough effect; inconclusive means small, poorly fitted or top-dose-only effect; inactive means no such curve, though single readings can be large or run the other way; further: potency means the concentration at half of the fitted maximal effect; on the % scale 0 is the no-effect control and ±100 the full control effect; nearly all actives have a fitted effect of over 50% in size
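Fission yeast strain RE007, carrying one chromosomally integrated HIV-1 vpr copy, was seeded at OD 0.01 in PMG+AL medium with 23 nL pinned compound. After 24 h at 30 °C and 99% humidity, viability was read by BacTiter-Glo luminescence.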
CHX counter = affects cycloheximide protein synthesis inhibition readout, counter-screen | cell reporter, cycloheximide protein synthesis inhibition counterscreen | max response, % | 300,000 tested, 12% active; in the data active means max response mostly above about 13%, no sharp cut-off; inactive means mostly below about 14%; further: read at 38.3 µM for the half of the compounds with a filed dose; 0% is about no effect
Shiga inhibitor = Shiga toxin inhibition; Vero cells, Shiga toxin protein synthesis inhibition reporter; inhibition, % at 38.7 µM; 290,000 tested, 9.2% active; AID 2315; in the data active means inhibition mostly above about 28%, no sharp cut-off; inactive means mostly below about 43%; further: 0% is about no effect
Giardia FBPA inh = inhibitors of Giardia lamblia fructose-1,6-bisphosphate aldolase; purified Giardia FBPA; Potency, µM (doses to about 59.6 µM), for inactives: top-dose activity, negative = inhibition, hits mostly inhibitors; 290,000 tested, 0.71% active; AID 2451; further: potency means the concentration at half of the fitted maximal effect; on the % scale 0 is the no-effect control and ±100 the full control effect; nearly all actives have a fitted effect of over 55% in size
Target sequence (A8B2U2 whole entry, looked up): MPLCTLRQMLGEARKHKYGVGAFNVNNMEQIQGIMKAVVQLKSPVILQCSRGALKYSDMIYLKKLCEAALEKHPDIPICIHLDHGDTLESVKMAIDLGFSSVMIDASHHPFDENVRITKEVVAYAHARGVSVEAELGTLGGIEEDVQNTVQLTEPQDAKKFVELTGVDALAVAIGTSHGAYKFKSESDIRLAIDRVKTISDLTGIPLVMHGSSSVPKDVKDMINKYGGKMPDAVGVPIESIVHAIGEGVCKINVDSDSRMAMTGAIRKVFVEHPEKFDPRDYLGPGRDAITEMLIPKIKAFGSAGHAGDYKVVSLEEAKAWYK
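40 nM FBPA preincubated 10 min at RT with compound (up to 57.5 uM final), then substrate plus GAPDH/TPI/NAD/arsenate coupling and diaphorase/resazurin added. Fluorescence read after 20 min at RT, 525/598 nm.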
* = called active by the depositor; ? = inconclusive; / = no result given; + = active, no number; [ ] = another dose, or the depositor's remark. Shown is part of a subset that was picked to be rich in hits. Unless noted, the call rests on the fitted dose curve; in most records, active means well fitted curve in the direction sought with a large enough effect; inconclusive means small, poorly fitted or top-dose-only effect, or another doubt; inactive means no such curve, though single readings can be large; an effect the other way counts as inactive or inconclusive.

SMILES	LmPK inh	Tb PYK inh	RE007 growth inh	CHX counter	Shiga inhibitor	Giardia FBPA inh
Cc1nc(NC(=O)COC(=O)CCc2nc3ccccc3s2)c(Cl)cc1Cl	2%	3%	13%	-1	-10	10%
CCOC(=O)N1CCN(Cc2nc(-c3cccc(Cl)c3)no2)CC1	4%	-1%	-3%	-3	7	0%
CC(CN(C)Cc1ccccc1)OC(=O)c1ccccc1F (stereo unspecified)	-3%	17%	18%	0	-9	-22%
CC(C)(C)OC(=O)[C@H](Cc1ccccc1)NC(=O)c1ncn2c1c(=O)[nH]c1ccc(Br)cc12	/	2%	-4%	/	/	/
Oc1ccc2ccccc2c1CNc1cnc2ccccc2c1	4%	/	-7%	29*	92*	?
Cn1c(=O)cc(SCC(=O)NCCc2ccc(Cl)cc2)c2cc(Cl)ccc21	/	-1%	/	/	/	/
Cc1ccc(NC(=O)c2ccc(S(=O)(=O)NCc3cccnc3)cc2)cc1C	-10%	-11%	5%	8	41	6%
COc1cccc(-c2cnc3c(NC(C)=O)cc(-c4ccc(C(=O)NC5CC5)cc4)cn23)c1	/	-10%	1%	/	/	/
CCc1ccccc1NC(=O)COc1ccc2c(c1)OCO2	1%	-3%	-12%	15*	47*	0%
N#Cc1ccc(Sc2ccccn2)c([N+](=O)[O-])c1	-15%	-3%	80%	0	2	-17%
O=C(NNC(=O)c1ccc2nonc2c1)Nc1ccc(Cl)cc1	3%	7%	7%	-2	-14	1%
COc1ccc(Cl)cc1NC(=O)C(C)N(C)Cc1ccc(C(F)(F)F)cc1 (stereo unspecified)	-5%	-13%	25%	5	-10	-1%
CCCCC(=O)N/N=C(\C)CC(=O)Nc1ccccc1Br	0%	6%	-3%	1	17	3%
COc1ccc(Cc2ccccc2C(=O)O)cc1	/	-5%	10%	/	/	/
Cc1ccnc(SCCn2c(N3CCOCC3)nc3c2c(=O)[nH]c(=O)n3C)n1	/	0%	11%	/	/	/
O=C(c1ccc(-n2cccc2)cc1)N1CCN(Cc2ccccc2)CC1	6%	/	3%[3.69 µM]	16	2	0%
O=C(OCc1ccccc1)c1c(-c2ccccc2)oc2c1C(OCCO)CCC2 (stereo unspecified)	/	-11%	-16%	/	/	/
COC(=O)c1cc(COC(=O)COc2ccc(C)c(C)c2)oc1C	-1%	-5%	-7%	7	-4	8%
CC(=O)Nc1ccc2c(c1)Cc1ccc(Cl)cc1-2	/	4%	-8%	/	/	/
CN(C(=O)c1ccccc1Cl)C1CCCCC1	3%	-15%	-10%	13*	-2	1%
NC(=O)c1cc2c3ccccc3ccn2c1-c1ccccc1	-1%	-3%	9%	52*	94*	?
COc1ccccc1-c1noc(-c2ccncc2)n1	?	-4%	-23%	27*	64*	7%
C#CCOCCOCCOCCNc1nc(N2CCN(C(=O)[C@H](CCC(=O)O)n3cc([C@@H](N)CCCCN)nn3)CC2)nc(N2CCN(C(=O)[C@H](CCCCN)n3cc([C@@H](N)CC(N)=O)nn3)CC2)n1	/	4%	-12%	/	/	/
CCCN1C(=O)C(Cc2nc3ccccc3c(=O)n2CC)c2cc(Br)ccc21 (stereo unspecified)	/	7%	/	/	/	/
Cc1ccc(-n2c(=O)c3c4c(sc3n(Cc3ccccc3C)c2=O)CCC4)cc1C	/	1%	/	/	/	/
SMILES	LmPK inh	Tb PYK inh	RE007 growth inh	CHX counter	Shiga inhibitor	Giardia FBPA inh
COc1ccc(CC(=O)N2CCC(c3ccccc3)C2)cc1 (stereo unspecified)	0%	0%	0%	23*	56*	0%
Cc1cccc(/C(N)=N/OC(=O)c2cccnc2)c1	22µM*	2%	-15%	33*	103*	1%
COc1cc(OC)c(OC)cc1C=O	/	8%	-16%	/	/	1%
Cc1occc1C(=O)Nc1ccc2c(c1)OCCO2	13µM*	-17%	-15%	107*	100*	-24%
Cc1ccccc1/C(N)=N/OC(=O)c1cccs1	?	-12%	-20%	27*	61*	-1%
Cc1ccc(/C=C2\SC(N)=NC2=O)s1	0%	-7%	15%	15	12	0%
Cc1nc2c(-c3ccc(Cl)cc3)cnn2c2c1CCC2	4%	-12%	3%	35*	68*	-4%
COCc1cc(C)nc2sc3c(=O)n(-c4cc(C)ccc4C)nnc3c12	/	0%	/	/	/	/
Nc1nc(-c2nc3ccccc3[nH]2)cs1	?	-12%	-12%	33*	70*	15%
Cc1ccn2c(NCc3ccccc3)c(-c3cccs3)nc2c1	-10%	-23%	?	30*	55*	-12%
O=C(Nc1cccc(NC(=O)c2cccs2)c1)c1ccc2c(c1)OCCO2	-10%	-10%	3%	23*	21*	-8%
Cc1ccc(C(=O)NCC(=O)NCC(=O)OCC(=O)c2ccc(F)cc2)cc1	1%	0%	-6%	-3	-9	2%
CC(C)C[C@@H](C(=O)N[C@@H](Cc1c[nH]c2ccccc12)C(N)=O)N1C[C@]2(CCCN2C(=O)[C@H](Cc2ccccc2)NC(=O)[C@H](Cc2ccccc2)NC(=O)[C@H](CCC(N)=O)NC(=O)[C@H](CCC(N)=O)NC(=O)[C@@H]2CCCN2C(=O)[C@H](CCCCN)NC(=O)[C@@H]2CCCN2C(=O)[C@@H](N)CCCNC(=N)N)CC1=O	/	/	/	-4	-9	4%
Cc1ccc(S(=O)(=O)N/N=C\c2ccc3c(c2)OCO3)cc1	-7%	0%	-23%	16*	41	-6%
Cc1c(C(=O)NCc2ccccc2C(F)(F)F)sc(=O)n1Cc1ccc(F)cc1	/	0%	-27%[18.4 µM]	/	/	/
CCc1cc2c(SCC(=O)NC3CCCC3)ncnc2s1	/	-3%	-3%	/	/	/
Cn1ccc2c(-c3ccc(C(=O)O)cc3)cc3c(c21)C1CCC3C1 (stereo unspecified)	/	2%	45µM*	/	/	/
Cc1nc2sc(C(N)=O)c(N)c2c(C)c1CC(=O)c1ccccc1	-2%	-22%	10%	30*	92*	-29%
COc1cc(C=O)c([N+](=O)[O-])cc1OC	/	/	/	/	/	5µM*
C(=C\c1ccco1)/c1nc2ccccc2[nH]1	?	-20%	-26%	50*	70*	-22%
O=C(CSc1ccc(-c2ccccn2)nn1)NC1CCCC1	-1%	-1%	-2%	15	25	12%
COc1cc2c(cc1OC)CN(c1ccc3ccccc3n1)CC2	-3%	-4%	-10%	42*	88*	-30%

Screening results (PubChem)
